# From PubChem BioAssay
# Vif inh: HIV Vif inhibition; hit rate 0.35% among 340,000; inhibition, % at 7.49 µM; HEK293T cells, Vif self-association by quenched fluorescence, imaging, 24 h; in the data active = inhibition above about 50%, passing the limit was not always enough; inconclusive = no clear call, values can overlap the other calls; inactive = below about 31%
# Bfl-1 A1 inh: inhibitors of the anti-apoptotic protein A1, read as caspase activation | MEF A1-2A-BIM cells, Caspase-Glo 3/7 luminescence, 3 h; percent of clofoctol response, vehicle zero | caspase activation, % (concentration not given with the values) | hit rate 0.066% among 330,000;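 active = over half of replicate activation scores above 10%, or exactly half above 10 with the replicate mean above 10; inconclusive = replicate mean below 10 yet half the replicates above 10; inactive = over half of replicates below 10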
# GSIS activator: primary screen for activators of insulin secretion dependent on glucose, INS-1E cells, GLuc reporter luminescence; activation, % at 16.6 µM; INS-1E GLuc reporter insulin secretion, 2-3 h; hit rate 0.61% among 370,000;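 active = lowest replicate activation of at least 40%, so every replicate reaches that level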
# dFosB act: mouse delta FosB homodimer activation; hit rate 0.99% among 340,000; purified delta FosB, TAMRA-CDK5 oligo fluorescence polarization; percent of positive-control signal above neutral wells; activation, % at 25 µM; P13346;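 active = mean activation above about 17%, with every replicate also reaching it, limit read from the data, passing the limit was not always enough; inconclusive = only one of the two conditions met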
# Target sequence (P13346 whole entry, looked up): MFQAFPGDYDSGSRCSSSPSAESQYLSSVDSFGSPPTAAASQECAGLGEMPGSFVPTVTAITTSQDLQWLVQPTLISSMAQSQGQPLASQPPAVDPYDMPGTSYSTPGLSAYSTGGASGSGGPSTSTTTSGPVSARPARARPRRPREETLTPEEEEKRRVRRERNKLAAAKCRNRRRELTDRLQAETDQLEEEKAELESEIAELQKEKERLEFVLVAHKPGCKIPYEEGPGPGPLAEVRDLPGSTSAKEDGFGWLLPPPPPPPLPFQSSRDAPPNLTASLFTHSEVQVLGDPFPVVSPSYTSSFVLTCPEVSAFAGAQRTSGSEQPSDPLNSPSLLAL
# Neddylation inh: blocks human cullin neddylation. P61081+Q13564. TR-FRET cullin neddylation, biochemical. inhibition, % at 25 µM. hit rate 0.58% among 360,000; in the data active = inhibition above about 36%
# A number is an active result; . = inactive; ? = inconclusive; / = no result given; + = active, no number. Most compounds without a hit are left out; they make up all but 1.9% or so of the library.
SMILES,Vif inh,Bfl-1 A1 inh,GSIS activator,dFosB act,Neddylation inh
COc1ccc(NC(=O)CSc2nc(N)c(NC(=O)c3ccccc3F)c(=O)[nH]2)cc1,.,.,.,.,.
N=c1n(Cc2ccccc2)c2ccccc2n1CC(O)COc1ccc(Cl)cc1Cl (stereo unspecified),.,/,.,30,.
CCOC(=O)C1=C(COC(=O)/C=C/c2ccc(OC)c(OC)c2)NC(=O)NC1C (stereo unspecified),/,.,.,.,.
O=C(NCc1ccccc1)C(c1ccncc1)n1c(=O)c(-c2ccccc2)nc2ccccc21 (stereo unspecified),/,/,45,/,.
COc1ccc(S(=O)(=O)Nc2ccc3c(c2)C(=O)N([C@H](C)CO)C[C@@H](C)[C@H](CN(C)S(=O)(=O)c2cccs2)OCCCC[C@@H](C)O3)cc1,/,/,.,/,/
O=C(NCC1(O)CCCCC1)C1CCC(=O)N(Cc2ccccc2F)C1 (stereo unspecified),.,.,54,.,.
O=C(NN=Cc1ccc(O)cc1O)c1ccccc1NS(=O)(=O)c1cccs1,.,.,.,.,43
COC(=O)C1=C(C)N(Cc2cccc(C(F)(F)F)c2)C(=NCc2ccc(C(F)(F)F)cc2)NC1c1ccccc1 (stereo unspecified),/,/,501,/,/
CO[C@H](CN(C)CC1CCOCC1)[C@H](C)CN(C(=O)Nc1ccc(F)cc1)[C@@H](C)CO,/,/,.,/,/
O=C(Nc1ccccc1)NC1CCCc2ccccc21 (stereo unspecified),.,.,.,.,.
O=C(C[C@@H]1CC[C@@H]2[C@H](COC[C@H](O)CN2Cc2cc(F)ccc2F)O1)N1CCc2ccccc2C1,/,/,.,/,/
N#C/C(=C\c1c(N2CCN(c3ccccc3)CC2)nc2ccccn2c1=O)C(N)=O,.,.,.,.,.
O=C(Nc1ccc(F)cc1)N[C@@H]1CC[C@H](CCn2cc(C3(O)CCCC3)nn2)O[C@H]1CO,/,/,.,/,/
CCN(CC)c1ccc(C2C3CCCCC3(O)CCN2C(=O)c2cccs2)cc1 (stereo unspecified),.,.,.,.,.
CN(C)CCNc1ccc(CO)c2sc3ccc(O)cc3c(=O)c12,.,/,/,38,.
Cc1cc2c(N=O)c(NO)ccc2[nH]1,54,.,/,.,.
Fc1cccc(NCCc2c[nH]c3ccccc23)n1,.,.,.,.,.
CSc1n[nH]c(NC2=CC(=O)CCC2)n1,59,.,/,.,.
CN(C)C(=O)c1ccc(-c2ccc([C@@H]3[C@@H](CO)N4C(=O)CN(C(=O)C5CC5)C[C@@H]34)cc2)cc1,/,/,67,/,/
CC(C)NC(=O)Nc1ccc2c(c1)C(=O)N([C@H](C)CO)C[C@@H](C)[C@H](CN(C)Cc1ccc3c(c1)OCO3)O2,/,/,.,/,/
COc1ccc(CCNC(=O)COC(=O)Cc2c[nH]c3ccccc23)cc1OC,.,.,52,.,.
COc1cc(/C=N/NC(=S)NCc2ccccc2)ccc1OCC#N,.,.,117,.,.
Cc1ccccc1CSc1nc2n(n1)C(c1cccs1)C1=C(CCCC1=O)N2 (stereo unspecified),.,.,.,.,38.7
Cc1ccc(/C=C/C(=O)NC2CCCCCCC2)o1,.,.,58,.,.
COc1cc(OC)cc(C(=O)N[C@H](C(=O)Nc2ccc3c(c2)OCO3)C(C)C)c1,91,.,.,.,.
SMILES,Vif inh,Bfl-1 A1 inh,GSIS activator,dFosB act,Neddylation inh
CCc1ccc(C2C(C#N)=C(N)SC(N)=C2C#N)cc1,.,.,.,.,.
O=C(C[C@H]1C[C@H]2c3cc(NC(=O)c4cccnc4)ccc3O[C@H]2[C@H](CO)O1)NCC1CC1,/,/,.,/,/
COc1ccc(S(=O)(=O)Nc2cccc3c2O[C@@H](CN(C)C)[C@@H](C)CN([C@H](C)CO)C3=O)cc1,/,/,.,/,/
CC(C)CN(CC(C)C)c1nc(N)c(C#N)c(CC#N)c1C#N,?,.,/,.,37.7
COc1ccc(/C=N/NC(=O)c2[nH]c3ccc(Br)cc3c2-c2ccccc2)c(C(=O)O)c1OC,.,.,.,.,.
O=C(CCNC(=O)c1ccco1)Nc1ccc(OC(F)(F)F)cc1,111,.,.,.,.
COc1ccc(C2=Cc3ccccc3C(CC(=O)C3CC3)N2c2ccc(C#CCCO)cc2)cc1 (stereo unspecified),/,/,.,/,/
O=C(CCn1ccc2cc(S(=O)(=O)N3CCCC3)ccc21)NCc1cccc(F)c1,.,.,44,.,.
COc1ccc(-c2noc(CCC(=O)Nc3ccc(C)c(C)c3)n2)cc1,/,.,.,.,.
COC(=O)C1CCN(c2cc(Cl)nc(N)n2)CC1,.,.,48,.,.
Cn1c(=O)c2[nH]c(SCc3ccccn3)nc2n(C)c1=S,/,.,181,/,/
C[C@@H]1CN([C@H](C)CO)C(=O)c2cccc(NC(=O)NC3CCCCC3)c2O[C@@H]1CN(C)S(=O)(=O)c1cccs1,/,/,.,/,/
Cc1cc(N2CCOCC2)nc(N2CCOCC2)c1C#N,.,/,/,/,.
O=C(N/N=C/c1ccncc1)c1sc2ccccc2c1Cl,.,.,.,.,.
CCOC(=O)CCNC(=O)N1CCCC(C(=O)c2cccc(OC(C)C)c2)C1 (stereo unspecified),.,.,48,.,.
C[C@@H]1CN([C@@H](C)CO)C(=O)c2cccc(NC(=O)c3nc4ccccc4s3)c2O[C@@H]1CN(C)CC1CCCCC1,/,/,.,/,/
Oc1ccccc1-c1cc(C(F)(F)C(F)F)nc(-c2ccccc2)n1,.,.,112,.,.
Cc1c(OC(C)C(=O)NCCCN2CCOCC2)ccc2c3c(c(=O)oc12)CCC3 (stereo unspecified),.,.,.,.,.
COC(=O)Cc1c(C)c2ccc(OC3CCCCC3=O)c(C)c2oc1=O (stereo unspecified),.,.,.,.,/
CN(C)Cc1cn(CC[C@@H]2CC[C@@H](NC(=O)Nc3ccc4c(c3)OCO4)[C@H](CO)O2)nn1,/,/,.,/,/
COc1ccc(-c2nc(CS(=O)(=O)CC(=O)NCCc3ccccc3)c(C)o2)cc1,56,.,.,.,.
c1ccc(Cn2c3ccccc3c3nnc(SCCN4CCCCC4)nc32)cc1,.,.,/,/,.
Cc1cccn2c(=O)c3cc(C(=O)NC4CCCCC4)c(=N)n(Cc4ccccc4)c3nc12,.,.,.,43,/
Cc1ccccc1C(=O)Nc1ccc(C(=O)N/N=C/c2ccc(O)cc2)cc1,70,.,.,.,.
CC(=O)Nc1ccc(Nc2nc(-c3sc(NC(C)=O)nc3C)cs2)cc1,.,.,.,.,.
SMILES,Vif inh,Bfl-1 A1 inh,GSIS activator,dFosB act,Neddylation inh
Cc1cc(C(F)F)n2ncc(C(=O)NCc3ccc(F)cc3)c2n1,.,.,44,.,.
OC[C@@H]1CN(Cc2ccco2)C[C@H](n2cnc3c(Nc4ccccc4)ncnc32)O1,.,/,.,/,42.6
O=C(CNC(=O)c1ccc2c(c1)OCCO2)N=Nc1c(O)[nH]c2ccccc12,.,.,.,24,.
Cc1ccsc1/C=N/n1c(-c2ccncc2)n[nH]c1=S,.,.,48,.,.
O=C(C[C@@H]1C[C@@H]2c3cc(NC(=O)NC4CCCC4)ccc3O[C@@H]2[C@@H](CO)O1)NCc1ccccn1,/,/,.,/,/
O=C(Nc1cccc(C(=O)O)c1)/C(=C\c1ccc(F)cc1)NC(=O)c1ccco1,64,.,.,.,.
CC(C)OCCCNC(=O)c1c(N)n(/N=C/c2ccccn2)c2nc3ccccc3nc12,.,.,76,.,.
